# According to PubChem BioAssay:
# Activity calls are given as the source filed them.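 The calls were made as follows, unless noted: active = viability loss from added drug above about 55%, and viability with drug at most 40%, in both replicates (limit read from the data, passing the limit was not always enough); inconclusive = both conditions met in only one replicate; inactive = neither replicate meets both conditions.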
# How the values were obtained:
# [1] = HUVEC growth inhibition – cell-based, human, primary screen (AID 575;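 active = viability at or below 30% in both replicate assays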;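 also: 100% = median of untreated cell wells with 0.1% DMSO on each plate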); conditions: HUVEC proliferation, CellTiter-Glo luminescence, 72 h; at 10 µM; stronger effect = lower value
# [2] = growth inhibitors of H69AR lung tumor, primary screen, human, duplicate replicates (AID 580;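 active = viability at or under a set limit in both replicates, limit being median viability minus 3 SD, cut at about 48% in these data, passing the limit was not always enough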;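 also: 100% = mean luminescence of untreated wells and 0% = no signal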); conditions: H69AR lung tumor cells viability, ATP luminescence, 72 h; at 10 µM; stronger effect = lower value
# [3] = reversal of MRP1-mediated doxorubicin resistance, pilot screen, H69AR cells, doxorubicin co-treatment (AID 601); conditions: CellTiter-Glo, 72 h, at 10 µM; for differential viability (reversal): stronger effect = higher value
# [4] = 384-well plate pilot, post-Golgi transport modulator project, inhibition of yeast transport mutant growth (AID 636; in the data active = inhibition above about 31%); conditions: absorbance 615 nm, about 18 h, stronger effect = higher value
# [5] = growth suppression of yeast trafficking mutant, preliminary HTS, modulators of trafficking downstream of Golgi apparatus project, 1536-format plate, OD 615 nm (AID 637; in the data active = inhibition above about 30%); conditions: yeast transport mutant growth, absorbance 615 nm, 18 h; stronger effect = higher value
# [6] = H69AR cells + 2 uM doxorubicin, measured here: viability with 2 uM doxorubicin, stronger effect = lower value
# [7] = H69AR cells, compound alone cytotoxicity
SMILES,viability [1],viability [2],differential viability (reversal) ([3]; H69AR cells + 2 uM doxorubicin),"viability [3, 6] [%]","viability [3, 7] [%]",inhibition [4],inhibition [5]
O=C(NCCN1CCCCCC1)c1ccc(N2CCCC2=O)cc1,91% (inactive),95.9% (inactive),3.38% (inactive),92.5,95.9,-7.2% (inactive),12.5% (inactive)
COc1ccc(C(=O)COC(=O)CCn2nnc(-c3cccs3)n2)cc1,110% (inactive),102% (inactive),9.01% (inactive),93.4,102,-0.27% (inactive),-6.35% (inactive)
Cc1cccc(NC(=O)c2oc3c(c2C)C(=O)CC(C)(C)C3)n1,106% (inactive),92.3% (inactive),9.28% (inactive),83,92.3,-6.27% (inactive),-3.49% (inactive)
CCN(CC(=O)O)S(=O)(=O)c1cc(Cl)ccc1Cl,96.5% (inactive),90.9% (inactive),-1.08% (inactive),92,90.9,-7.2% (inactive),-1.75% (inactive)
O=C(Cn1cnc2sc(-c3ccccc3)cc2c1=O)N1CCOCC1,116% (inactive),97% (inactive),3.61% (inactive),93.4,97,-1.58% (inactive),1.75% (inactive)
COc1cccc(-c2csc3nc[nH]c(=O)c23)c1,92.6% (inactive),86.7% (inactive),16.7% (inactive),70,86.7,-5.73% (inactive),5.71% (inactive)
COc1ccc(C)cc1NC(=O)CCN1CCCC1,105% (inactive),97.5% (inactive),9.77% (inactive),87.7,97.5,-6.13% (inactive),1.11% (inactive)
CCCc1n[nH]c2c1/C(=N/O)CC(c1ccccc1)C2 (stereo unspecified),49.5% (inactive),66.1% (inactive),-14.4% (inactive),80.6,66.1,-2.34% (inactive),2.86% (inactive)
O=C(O)c1ccc(-n2nnnc2Oc2ccccc2C(=O)N2CCOCC2)cc1,108% (inactive),102% (inactive),16.1% (inactive),85.7,102,-1.97% (inactive),-2.7% (inactive)
c1ccc2[nH]c(CSc3nnc(-c4ccncc4)o3)nc2c1,104% (inactive),90.9% (inactive),-5.82% (inactive),96.7,90.9,-2.24% (inactive),2.06% (inactive)
CN(C(=O)c1c(Cl)nc2sccn12)C1CCCCC1,106% (inactive),93.9% (inactive),16.4% (inactive),77.5,93.9,-5.53% (inactive),-5.4% (inactive)
CC(C)NC(=O)NC(=O)COc1cccc2c1OC(C)(C)C2,97.1% (inactive),105% (inactive),16.9% (inactive),87.9,105,-3.38% (inactive),0.79% (inactive)
COc1ccc(CCNS(=O)(=O)c2ccc3c(c2)OCCO3)cc1,109% (inactive),103% (inactive),10.1% (inactive),92.6,103,-0.53% (inactive),-3.17% (inactive)
CC(=O)Nc1cccc(-c2nnc(-c3ccccc3)o2)c1,88.8% (inactive),92.6% (inactive),6.77% (inactive),85.8,92.6,-5.58% (inactive),-1.9% (inactive)
CCC1(CC)C(=O)C(C)(C)C(=O)OC1c1cccs1 (stereo unspecified),120% (inactive),90.7% (inactive),5.04% (inactive),85.7,90.7,-2.89% (inactive),2.86% (inactive)
CC(NS(=O)(=O)c1ccc(OCC(=O)N2CCOCC2)c(Cl)c1)c1ccccc1 (stereo unspecified),94.9% (inactive),94.7% (inactive),0.355% (inactive),94.4,94.7,-6.53% (inactive),4.76% (inactive)
CCCn1c(SCC(=O)NCc2ccco2)nc2c1c(=O)n(C)c(=O)n2C,87.6% (inactive),94.4% (inactive),15.9% (inactive),78.5,94.4,-7.87% (inactive),2.38% (inactive)
CCCCCCNC(=O)c1c(N)n(/N=C/c2ccco2)c2nc3ccccc3nc12,53.7% (inactive),78.4% (inactive),-0.96% (inactive),79.4,78.4,-4.4% (inactive),-0.16% (inactive)
CN(C)CCSc1nnc2sc3ccccc3n12,94.2% (inactive),92.8% (inactive),-0.905% (inactive),93.7,92.8,-5.92% (inactive),-5.08% (inactive)
Cc1ccc(-c2ccc(/C=N/n3cnnc3)o2)cc1Cl,87.2% (inactive),101% (inactive),4.54% (inactive),96.3,101,-2.08% (inactive),86.2% (active)

SMILES,viability [1],viability [2],differential viability (reversal) ([3]; H69AR cells + 2 uM doxorubicin),"viability [3, 6] [%]","viability [3, 7] [%]",inhibition [4],inhibition [5]
COc1ccc(C2(C(=O)Nc3cc(C)on3)CCOCC2)cc1,98% (inactive),88.1% (inactive),1.2% (inactive),86.9,88.1,-5.87% (inactive),10.8% (inactive)
O=C(Nc1ccc(Cl)c(Cl)c1)Nc1cc(C(=O)N2CCOCC2)ccc1N1CCCCC1,105% (inactive),95.9% (inactive),4.12% (inactive),91.8,95.9,-4.08% (inactive),-2.22% (inactive)
CCOC(=O)C1CCN(C(=O)CN(Cc2ccccc2)S(C)(=O)=O)CC1,112% (inactive),92.1% (inactive),-1.19% (inactive),93.3,92.1,-6.4% (inactive),2.7% (inactive)
COC(=O)c1ccccc1NC(=O)c1noc2c1CC(C(C)(C)C)CC2 (stereo unspecified),112% (inactive),107% (inactive),14.2% (inactive),92.9,107,-1.17% (inactive),0.63% (inactive)
COc1ccc(CCN2CCC(Nc3nc4ccccc4n3Cc3ccc(F)cc3)CC2)cc1,1.47% (active),,0.16% (inactive),0.36,0.52,,
Cc1cc(C)c(C(=O)CSc2nnc(-c3ccccc3Br)o2)cc1C,,73.1% (inactive),-2.75% (inactive),75.8,73.1,-3.87% (inactive),3.49% (inactive)
Cc1cc2oc(=O)cc(CN3CCCCC3)c2cc1C(C)C,52.5% (inactive),,0.87% (inactive),51.2,52.1,-1.82% (inactive),-2.06% (inactive)
COc1cccc2c1C(=O)c1c(O)c3c(c(O)c1C2=O)C[C@@](O)(C(C)=O)C[C@@H]3O[C@H]1C[C@H](N)[C@H](O)[C@H](C)O1,5.46% (active),,,,,-2.73% (inactive),-0.17% (inactive)
O=c1[nH]c2ccccc2n1CCCN1CCN(C(c2ccccc2)c2ccccc2)CC1,75.3% (inactive),,-29.9% (inactive),41.1,11.2,,
COC(=O)C(F)(F)Sc1c(C)[nH]c2ccccc12,,92.2% (inactive),1.54% (inactive),90.6,92.2,-2.37% (inactive),-1.43% (inactive)
Oc1ccc(Nc2nc(-c3ccc(O)cc3)cs2)cc1,,58.4% (inactive),-29.7% (inactive),88.1,58.4,-8.13% (inactive),-4.13% (inactive)
COc1ccc(Cn2c(C)nc3c(c2=O)c2nc4ccccc4nc2n3Cc2ccco2)cc1,62% (inactive),,3.86% (inactive),30.8,34.6,-1.71% (inactive),5.56% (inactive)
Nc1nc(Cl)nc2c1ncn2[C@@H]1O[C@H](CO)[C@@H](O)[C@H]1O,3.95% (active),,-24.3% (inactive),74.6,50.3,-1.43% (inactive),1% (inactive)
COC(=O)c1ccc(NC2(C#N)C(=O)Nc3ccccc32)cc1 (stereo unspecified),69.2% (inactive),,-16.1% (inactive),58.2,42.1,-5.33% (inactive),3.97% (inactive)
Cn1cc(-c2nc3ccccc3[nH]2)c2ccccc21,81% (inactive),,-9.86% (inactive),72,62.2,-7.33% (inactive),-0.63% (inactive)
CN(C)c1ccc(/C=C/C(O)=C2/C(=O)N(C)C3(C)CC2c2ccccc2O3)cc1 (stereo unspecified),55.4% (inactive),,-7.07% (inactive),44.6,37.5,-2.47% (inactive),-12.7% (inactive)
COc1cccc2c1C(=O)c1c(O)c3c(c(O)c1C2=O)C[C@@](O)(C(=O)CO)C[C@@H]3O[C@H]1C[C@H](N)[C@H](O)[C@H](C)O1,22.1% (active),,-7.64% (inactive),25.6,18,0.26% (inactive),3% (inactive)
CCOC(=O)C1=C(Cn2cnc3ccccc32)NC(=O)NC1c1cc(C)ccc1C (stereo unspecified),93.7% (inactive),,-17.6% (inactive),60.1,42.5,-1.71% (inactive),1.43% (inactive)
CCNc1nc(NC(C)C)nc(N(C#N)CCOc2ccc(Cl)cc2Cl)n1,48.8% (inactive),,20.4% (inactive),33.2,53.6,16.2% (inactive),-3.81% (inactive)
